Experimental findings from PubChem BioAssay AID1878 (Sanford-Burnham Center for Chemical Genomics, 2009) are described below.

Out of some 1,000 compounds screened, about 200 (20%) were called active. Rule as the data show it: active = inhibition above about 55%; inactive = the rest. These entries were drawn from the full list. Results with a measured potency or affinity are listed apart.

Sequence of Dual specificity protein phosphatase 3 (Homo sapiens) (P51452 whole entry, looked up): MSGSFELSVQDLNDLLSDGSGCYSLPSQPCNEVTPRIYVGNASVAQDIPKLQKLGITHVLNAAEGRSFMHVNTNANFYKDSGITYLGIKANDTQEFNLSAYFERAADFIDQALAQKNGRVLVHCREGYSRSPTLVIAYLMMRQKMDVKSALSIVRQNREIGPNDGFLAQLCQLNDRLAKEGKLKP

This test concerns the target Dual specificity protein phosphatase 3 (Homo sapiens) (UniProt P51452). As to the kind of experiment: VHR1 phosphatase inhibitors, biochemical (AID 1878). The following applies: recombinant VHR phosphatase, fluorogenic substrate; at 13.3 µM; active compounds read high.
As to `COc1ccc2c(c1)cc(C(=O)N[C@@H](Cc1ccccc1)C(=O)N[C@@H](C)C(=O)O)n2C`, the inhibition is -10.4% (inactive).

Turning to `COc1cc(CCC(=O)NCc2ccc3c(c2)OCO3)cc(OC)c1OC`, the inhibition was 0.3% (inactive).

With `CCCN1CCC(=O)N([C@H](CSc2ccccc2)CC(C)C)CC1`, the inhibition was -3.5% (inactive).

On to `COc1cccc(-c2coc3cc4oc(=O)c(CCC(=O)O)c(C)c4cc23)c1`, for which the inhibition was -0.1% (inactive).

As for `CN1C=CC=C/C1=C1/SC(=S)N(Cc2ccccc2)C1=O`, the inhibition is -8% (inactive).

Consider `CC(Cc1ccccc1)N1C(=O)c2ccccc2C1=O` (centres undefined), for which the inhibition is -2.4% (inactive).

Regarding `OCCC1CCCCN1CC(O)COCc1ccc(Cl)cc1` (centres undefined), the inhibition was -7.1% (inactive).

On to `CCCCn1nc(NC(=O)CC(C)C)c2cc3cc(OC)ccc3nc21`, for which the inhibition was 2.1% (inactive).

With `Nc1cc(=O)[nH]c(SCCSc2ccc(F)cc2)n1`, the inhibition is -2.2% (inactive).

In the case of `Cc1nc(C(C)NC(=O)c2ccc(OC3CCN(Cc4ccccn4)CC3)cc2)c(C)s1` (centres undefined), the inhibition was -8.5% (inactive).

In the case of `Cn1c(=O)c(=O)n(C)c2cc(N3CCOCC3)c(NS(=O)(=O)c3ccc(F)c(Cl)c3)cc21`, the inhibition is -2.4% (inactive).

Take `C/C=C/c1ccc(OCC(O)CNCCc2ccc(OC)cc2)c(OC)c1` (centres undefined): the inhibition is 11.7% (inactive).

`CN1CCN(c2nc(-c3ccccc3Cl)nc3ccccc23)CC1`: the inhibition was 5.7% (inactive).

In the case of `CCN(CC)CCNC(=O)Cn1cnc2sc(C)c(S(=O)(=O)N3CC(C)CC(C)C3)c2c1=O` (centres undefined), the inhibition was -8.4% (inactive).

For `Cc1ccc(CN2C(=O)CC(Nc3ccc(N4CCOCC4)cc3)C2=O)cc1` (centres undefined), the inhibition was 1.9% (inactive).

In the case of `CCC(=O)N1CCc2cc(S(=O)(=O)NCCc3ccc(S(N)(=O)=O)cc3)ccc21`, the inhibition was 0.3% (inactive).

For the molecule `Cc1nc(C)c(C(=O)Nc2cccc(C)c2C)s1`, the inhibition is 32.5% (inactive).

In the case of `Cc1ccc(-c2[nH]ncc2C(=O)c2ccccc2C)c(O)c1`, the inhibition was -9% (inactive).

On to `Cn1cc(Cl)c(C(=O)Nc2nccs2)n1`, for which the inhibition was 25.2% (inactive).

As for `CCOc1cccc(CN2CCCC(N3CCc4ccccc4C3)C2)c1O` (centres undefined), the inhibition was -11% (inactive).

In the case of `O=C(N/N=C/c1cccnc1)c1cccc(NC(=O)c2ccc(Cl)cc2)c1`, the inhibition is 92.9% (active).

Turning to `COc1cc(NC(=O)CN2CCN(c3ccccn3)CC2)cc(OC)c1OC`, the inhibition is 6% (inactive).

`O=C(O)Cn1nc2c3c(cccc3c1=O)-c1ccccc1-2`: the inhibition is -3.4% (inactive).

`O=C(NCCc1ccc(Cl)cc1)c1ccc2nccnc2c1`: the inhibition was 6.7% (inactive).

`COCCNc1cc(C)nc2c3c(C)cc(C)nc3nn12`: the inhibition is 9.5% (inactive).

Regarding `COc1ccc(NC(=O)CN(CC(=O)Nc2ccc(OC)cc2)C(C)(C)CO)cc1`, the inhibition is 10.8% (inactive).

For `COc1ccc(NC(=S)NCCCN2CCCC2=O)c(OC)c1`, the inhibition is 47.4% (inactive).

Take `Cc1ccc(C)c(Nc2ccc3nonc3c2[N+](=O)[O-])c1`: the inhibition was -8.6% (inactive).

As for `CCOC(=O)c1c(C)n(CCOc2ccccc2)c2ccc(O)cc12`, the inhibition was 14.4% (inactive).

As for `O=C1CCC(C(=O)N2CCCC2)CN1Cc1cccc(C(F)(F)F)c1` (centres undefined), the inhibition is -14.6% (inactive).

With `CCN(CC)c1ccc(NC(=O)CCNS(=O)(=O)c2ccc3c(c2)CCC(=O)N3)c(C)c1`, the inhibition is -13.1% (inactive).

For the molecule `Cc1ccc(NC(=O)CN2C(=O)S/C(=C/c3ccc(-c4cccc(C(=O)O)c4)o3)C2=O)cc1`, the inhibition is 93.9% (active).

In the case of `CC(C)(C)NC(=S)N1CCC(C(=O)c2ccc(F)cc2)CC1`, the inhibition was -7.6% (inactive).

In the case of `C/C(N)=C(/C#N)C(=O)COC(=O)c1cc(-c2ccc(Br)cc2)nc2ccccc12`, the inhibition is -2.7% (inactive).

`O=C(N=C1SC2CS(=O)(=O)CC2N1Cc1ccccc1)C1CCCO1` (centres undefined): the inhibition is -9.5% (inactive).

In the case of `O=C(N/N=C/c1cc(Br)cc([N+](=O)[O-])c1O)c1ccc(NC(=O)c2ccc(F)cc2)cc1`, the inhibition is 95.6% (active).

Consider `N#Cc1c(N2CCCC(O)C2)nc(N)c2c(N)nc3c(c12)CC(=O)N3C12CC3CC(CC(C3)C1)C2` (centres undefined), for which the inhibition was -7.9% (inactive).

For `CSc1ccc(NC(=O)N2CCN(c3nc4ccccc4s3)CC2)cc1`, the inhibition is 5% (inactive).

`c1ccc(-c2nnsc2-c2ccccc2)cc1`: the inhibition is -7.8% (inactive).

With `Cc1ccc(OCCCCN2CCCCC2)cc1`, the inhibition was 6.5% (inactive).

For the molecule `S=c1nc(NCc2cccc(Cl)c2)c2ccccc2[nH]1`, the inhibition was 6.3% (inactive).

As for `COc1cc2cc(C(=O)Nc3ccc4c(c3)OCCO4)[nH]c2cc1OC`, the inhibition is -3.4% (inactive).

Consider `COC(=O)c1ccc(CNC(=O)C2CCC(=O)N(Cc3ccccn3)C2)cc1` (centres undefined), for which the inhibition was -6% (inactive).

Regarding `Cc1ccc(-c2nc3ccccc3s2)cc1NC(=O)c1cc(-n2cnnc2)ccc1Cl`, the inhibition was 63.4% (active).

Regarding `CCC1CCCCN1CCCNC(=O)C1CC(=O)N(CCc2ccccc2)C1` (centres undefined), the inhibition is 20.9% (inactive).

Take `CCCc1cc(SCC(=O)Nc2c(C)n(C)n(-c3ccccc3)c2=O)n2c(nc3ccccc32)c1C#N`: the inhibition was 98.7% (active).

As for `Oc1ccc(C23CC4CC(CC(C4)C2)C3)cc1O`, the inhibition was 5.9% (inactive).

Take `Cc1ccc(F)c(CNC(=O)C2CCC(=O)N(Cc3ccccn3)C2)c1F` (centres undefined): the inhibition was 1.1% (inactive).

In the case of `O=C(O)CCN1C(=O)/C(=C2\C(=O)N(Cc3ccc(F)cc3)c3ccccc32)SC1=S`, the inhibition is 92.9% (active).

Regarding `CCN(CC(=O)Nc1ccc2c(c1)OCCO2)C(=O)COc1ccc(C)cc1`, the inhibition was 7.4% (inactive).

In the case of `COc1ccc(OC)c(NC(=O)Cc2coc3ccc4ccccc4c23)c1`, the inhibition is -4.5% (inactive).

Consider `Cc1ccc(N2C(=O)c3ccccc3C2=O)nc1`, for which the inhibition was -3.1% (inactive).

`CN(CCO)c1nc(N)c2c(N)nc3c(c2c1C#N)CC(=O)N3C1CCCC1`: the inhibition is 2.2% (inactive).

Regarding `COc1cccc(/C=N/Nc2ncnc3c2[nH]c2ccc(C)cc23)c1OC`, the inhibition was 97.6% (active).

`COc1ccc(NC(=O)NCCN2CCCCC2)cc1`: the inhibition was -10.3% (inactive).

With `CC(C)/C=C/CN1CCCC(N2CCN(c3cccc(Cl)c3)CC2)C1` (centres undefined), the inhibition is -15% (inactive).

With `CCC1CCCCN1CCCNC(=O)c1ccc2c(c1)NC(=O)CN2C` (centres undefined), the inhibition is -26.5% (inactive).

Turning to `O=C1CCCN1CCCNC(=S)Nc1ccc(F)cc1`, the inhibition was 48.6% (inactive).

In the case of `N=C1/C(=C\c2ccc(-c3cccc(C(=O)O)c3)o2)C(=O)N=C2SC=C(c3ccccc3)N12`, the inhibition was 88.1% (active).

As to `CCOc1ccc(C(=O)Nc2cc3c(cc2N2CCCC2)n(CC)c(=O)n3CC)cc1OCC`, the inhibition was -0.2% (inactive).

Take `CCOC(=O)CCNC(=O)N1CCC(CCC(=O)NCc2ccc(F)cc2)CC1`: the inhibition was -0.1% (inactive).

In the case of `CC(C)[C@H](NC(=O)c1ccco1)C(=O)NCc1ccccc1`, the inhibition was 6% (inactive).

For the molecule `CCN(CC)CCCNC(=O)c1cn(C)c2ccc(S(=O)(=O)N(C)C3CCCCC3)cc2c1=O`, the inhibition was -8.9% (inactive).

In the case of `COc1cc(/C=C2/C(=O)N(c3cccc(Br)c3)N=C2C)cc(OC)c1O`, the inhibition was 6.8% (inactive).
